Assay results published in PubChem BioAssay (NCATS).
Values joined by “and” are separate entries in the source; they are usually repeats but may differ in a detail not shown here. Equal values may be shown once. Results filed as inconclusive are left out. Entries that show only a call come without a potency. Active and inactive are the calls of the source. Unless noted, calls come from the whole dose curve; as a rule, active = well fitted curve in the direction sought with a large enough effect; inconclusive = small, poorly fitted or top-dose-only effect, or another doubt; inactive = no such curve, though single readings can be large; an effect the other way counts as inactive or inconclusive.

Experiments:
[1] = Validation of Assay for Modulators of Lamin A Splicing (AID 1459; active = well fitted curve in the direction sought with a large enough effect in the signal ratio; the % refers to the signal ratio;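 note: cells exposed to compound for two days before reading; ratio rise marks activators and ratio drop marks inhibitors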); details: Lamin A splicing dual RFP/GFP fluorescence reporter; series mostly up to 9.22 µM
Outline: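 Splicing correction is reported by an EGFP-containing lamin A minigene in stably transfected S3 HeLa cells, while DsRed2 controls for viability and nonspecific signal. Cells are exposed to compounds for 48 hrs before the GFP over RFP ratio is taken.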

[2] = qHTS Assay for Lipid Storage Modulators (AID 1519; calls by dose curve); details: Drosophila S3 cells, BODIPY lipid droplet/cell ratio, laser cytometry, cells loaded with oleic acid; for activity change, negative = inhibition: at 57.5 µM (top of the series)
Outline: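 Cells seeded at 5,000 per well were treated with compounds over a concentration series and loaded with oleic acid (400 uM, as added). Lipid droplet fluorescence (488 nm excitation, 500-530 nm channel) was read by laser-scanning cytometry and normalized to 20 uM Triacsin C.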

[3] = target: DNA repair nuclease/redox regulator APEX1 (Homo sapiens) (UniProt P27695); assay: qHTS Validation Assay for Inhibitors of the Human Apurinic/apyrimidinic Endonuclease 1 (APE1) (AID 1705;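 note: TAMRA fluorescence gain over two minutes as APE1 cuts a quenched THF abasic duplex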); details: purified APE1 endonuclease activity, fluorescence, titration; series mostly up to 57.1 µM
DNA repair nuclease/redox regulator APEX1 (Homo sapiens), sequence (P27695 whole entry, looked up): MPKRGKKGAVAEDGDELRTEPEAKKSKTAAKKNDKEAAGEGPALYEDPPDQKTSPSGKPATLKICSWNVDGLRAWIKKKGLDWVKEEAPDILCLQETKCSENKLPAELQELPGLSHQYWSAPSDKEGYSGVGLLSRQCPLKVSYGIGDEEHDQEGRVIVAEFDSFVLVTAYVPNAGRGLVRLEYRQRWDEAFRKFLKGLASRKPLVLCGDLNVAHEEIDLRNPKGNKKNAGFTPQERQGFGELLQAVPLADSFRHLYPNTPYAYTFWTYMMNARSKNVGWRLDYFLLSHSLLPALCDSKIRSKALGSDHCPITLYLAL
Outline: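 Endonuclease activity of human APE1 is followed as dequenching when the enzyme incises a tetrahydrofuran abasic site in a short duplex labelled 5'-TAMRA/3'-BHQ-2 (50 nM final), after 15 min enzyme–compound preincubation at room temperature.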

[4] = Counterscreen for APE1 Inhibitors: Fluorescent Dye Displacement Validation Assay (AID 1707); details: fluorescent dye displacement from DNA; series mostly up to 57.1 µM
Outline: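 Counterscreen flags promiscuous DNA binders: compounds displacing ThO from duplex DNA (abasic THF site, 50 nM) reduce 540 nm emission (480 nm excitation). ThO 250 nM final; Tris-HCl pH 7.5 with NaCl, MgCl2 and Tween-20.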

[5] = target: Alpha-galactosidase A (Homo sapiens) (UniProt P06280); assay: Counterscreen for Glucocerebrosidase Inhibitors: qHTS Assay for Human alpha-Galactosidase at pH 4.5 (AID 992); details: purified enzyme, fluorogenic substrate; series mostly up to 76.9 µM
Alpha-galactosidase A (Homo sapiens), sequence (P06280 whole entry, looked up): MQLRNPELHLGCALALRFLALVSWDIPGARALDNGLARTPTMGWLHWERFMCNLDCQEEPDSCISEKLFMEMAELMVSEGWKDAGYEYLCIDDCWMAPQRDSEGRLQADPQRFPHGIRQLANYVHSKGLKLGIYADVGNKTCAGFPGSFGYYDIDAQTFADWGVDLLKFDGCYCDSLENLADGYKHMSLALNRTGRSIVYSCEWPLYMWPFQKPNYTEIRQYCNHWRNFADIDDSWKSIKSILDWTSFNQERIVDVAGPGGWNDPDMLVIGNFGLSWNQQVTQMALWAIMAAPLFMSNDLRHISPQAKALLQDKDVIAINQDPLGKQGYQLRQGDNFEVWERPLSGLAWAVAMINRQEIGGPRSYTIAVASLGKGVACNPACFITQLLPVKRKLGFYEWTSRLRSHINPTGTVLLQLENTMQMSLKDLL
Outline: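 Fluorogenic 1536-well qHTS at pH 4.5 (citrate, Tween-20): 2 nM enzyme, 80 uM 4-MU-alpha-galactoside, 20 min room temperature, NaOH/glycine stop. Titration 0.7 nM to 77 uM, data normalized to no-enzyme and full-activity controls, Hill-fitted AC50.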

[6] = target: alpha-glucosidase (Oryza sativa, rice) (UniProt Q653V4); assay: Counterscreen for Glucocerebrosidase Inhibitors: qHTS Assay for Rice alpha-Glucosidase at pH 5.0 (AID 997); details: rice alpha-glucosidase enzyme activity; series mostly up to 76.9 µM
Outline: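 Endpoint fluorogenic assay at pH 5.0: compounds (0.7 nM to 77 uM) titrated against 4 nM rice enzyme and 400 uM 4-MU-alpha-glucoside for 20 min at room temperature; NaOH/glycine stop, read ex 365/em 440 nm, Hill-fitted AC50.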

[7] = Cell Viability - LYMP2-024 (AID 988); details: LYMP2-024 lymphoblastoid cell viability; series mostly up to 92.2 µM; note: nearly all actives have a fitted effect of over 60% in size
Outline: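 ATP-based luminescence (CellTiter-Glo, 30 min RT) after 24 h compound exposure at 37 C of 2500 lymphoblastoid cells/well; decrease in ATP taken as cytotoxicity. qHTS concentration-response fitted to standard Hill equation for AC50.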

[8] = Cell Viability - LYMP2-026 (AID 989); details: LYMP2-026 lymphoblastoid cell viability, qHTS; series mostly up to 92.2 µM; note: nearly all actives have a fitted effect of over 50% in size
Outline: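 qHTS cytotoxicity: 2500 cells/well, 5 hr 37 C, compound 24 hr 37 C, CellTiter-Glo 30 min RT, luminescence. Tetraoctylammonium bromide positive control. AC50 via standard Hill fit.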

[9] = Cell Viability - LYMP1-002 - Assay at 24 hr (AID 993); details: LYMP1-002 lymphoblastoid cells viability; series mostly up to 92.2 µM
Outline: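 CellTiter-Glo luminescence (intracellular ATP) after 24 h compound exposure, 37 C, in LYMP1-002 human lymphoblastoid cells; decreased ATP taken as cytotoxicity. AC50 from standard Hill fit of concentration-response curves.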

[10] = Cell Viability - LYMP1-002 - Assay at 40 hr (AID 994); details: LYMP1-002 lymphoblastoid cell viability; series mostly up to 92.2 µM; note: nearly all actives have a fitted effect of over 60% in size
Outline: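 qHTS cytotoxicity; 2500 cells/well, 5 hr 37 C settle, compound 40 hr 37 C. CellTiter-Glo, 30 min RT, luminescence (ATP). Concentration-response, Hill fit → AC50. Pos. ctrl tetraoctylammonium bromide.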

[11] = measured here: cell count channel max response
[12] = measured here: lipid channel max response

O=C(/C=C/c1ccc(O)cc1)c1ccc(O)cc1O
outcome [1]: inactive
activity change, negative = inhibition [2]: 6.63% (inactive) and 0.947% (inactive)
max response [2, 11]: 1.72% and 46.2%
max response [2, 12]: 5.97% and 48.5%
Potency [3]: inactive
Potency [4]: inactive

COc1cc(C(O)CO)ccc1OS(=O)(=O)O (configuration not stated)
outcome [1]: inactive
activity change, negative = inhibition [2]: 0.915% (inactive)
max response [2, 11]: -36.7%
max response [2, 12]: -37%
Potency [4]: inactive

CN1C2CCC1CC(OC(=O)C(O)c1ccccc1)C2 (configuration not stated)
outcome [1]: inactive
activity change, negative = inhibition [2]: 9.19% (inactive)
max response [2, 11]: 16.5%
max response [2, 12]: 28.9%
Potency [4]: inactive

NC(N)=NC(=O)c1nc(Cl)c(N2CCCCCC2)nc1N
outcome [5]: inactive
outcome [6]: inactive
outcome [1]: inactive
activity change, negative = inhibition [2]: -1.28% (inactive) and 0.178% (inactive)
max response [2, 11]: 5.25% and -33%
max response [2, 12]: 6.67% and -33.1%
Potency [3]: inactive
Potency [4]: inactive

CC1(C)CCC=[N+]1[O-]
outcome [5]: inactive
outcome [6]: inactive
outcome [1]: inactive
activity change, negative = inhibition [2]: 0.483% (inactive)
max response [2, 11]: -28.1%
max response [2, 12]: -25.6%
Potency [4]: inactive

O=c1[nH]c2cc(C(F)(F)F)ccc2n1-c1cc(C(F)(F)F)ccc1O
outcome [5]: inactive
outcome [6]: inactive
outcome [1]: inactive
activity change, negative = inhibition [2]: -0.787% (inactive)
max response [2, 11]: 34.5%
max response [2, 12]: 34%
Potency [3]: inactive
Potency [4]: inactive

CN1CCc2cc(O)c(O)cc2C(c2ccccc2)C1 (configuration not stated)
outcome [1]: inactive
activity change, negative = inhibition [2]: -0.441% (inactive)
max response [2, 11]: 31.9%
max response [2, 12]: 29.5%
Potency [3]: inactive
Potency [4]: inactive

CN(C)CCC(c1ccc(Cl)cc1)c1ccccn1 (configuration not stated)
Potency [7]: inactive
Potency [8]: inactive
Potency [9]: inactive
Potency [10]: inactive
outcome [1]: inactive
activity change, negative = inhibition [2]: 1.75% (inactive)
max response [2, 11]: 45.4%
max response [2, 12]: 46%
Potency [3]: inactive
Potency [4]: inactive

C=CC(N)CCC(=O)O (configuration not stated)
outcome [1]: inactive
activity change, negative = inhibition [2]: 4.04% (inactive)
max response [2, 11]: 13.5%
max response [2, 12]: 19.4%
Potency [3]: inactive
Potency [4]: inactive

Fc1cccc(/C=N/N=C/c2cccc(F)c2)c1
outcome [1]: inactive
activity change, negative = inhibition [2]: 2.18% (inactive)
max response [2, 11]: -17.3%
max response [2, 12]: -14.5%
Potency [3]: inactive
Potency [4]: inactive
